Screening data (PubChem)
VLA-4 inh: inhibition in a human VLA-4 binding assay. AID 2557. VLA-4 expressing cells, ligand binding flow cytometry. P13612. 330,000 compounds, 0.2% hits. inhibition, % (about 7 µM as worked out from the volumes in the protocol)
LANA-H2B inh: blocks KSHV LANA binding to histone H2A/H2B | cell-free LANA-H2A/H2B peptide, fluorescence polarization | inhibition, % (concentration not given with the values) | 320,000 compounds, 0.6% hits | AID 2629; in the data active means inhibition mostly above about 10%, no sharp cut-off; inactive means mostly below about 6.7%
GRK2 inh: inhibitors of human GRK2 displacing RNA aptamer | bead flow cytometry, FAM-aptamer displacement from GRK2 | inhibition of aptamer binding, % at 10 µM | 330,000 compounds, 0.59% hits | AID 488847;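 active means inhibition of aptamer binding above 40%, roughly 3 SD of noise, on plates passing a quality check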;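 further: median bead fluorescence of bound FAM aptamer so fluorescent compounds give negative values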
HDAC3 inhib: blocks human histone deacetylase 3. inhibition, % at 8.3 µM. O15379. recombinant HDAC3, fluorogenic peptide/trypsin coupled, fluorescence. 320,000 compounds, 0.15% hits; in the data active means inhibition above about 26%, passing the limit was not always enough; inconclusive means no clear call, values can overlap the other calls
DSG3 Ab inh: inhibitors of pemphigus antibody binding to human desmoglein-3; P32926; DSG3-coupled beads, scFv-anti-DSG3-GFP binding, flow cytometry; stronger effect = lower value; binding (percent of control), % at 10 µM; 310,000 compounds, 0.48% hits;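 active means binding more than 3 SD below its plate's average and above zero; inconclusive means below that plate limit but binding exactly zero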
Target sequence (P32926 whole entry, looked up): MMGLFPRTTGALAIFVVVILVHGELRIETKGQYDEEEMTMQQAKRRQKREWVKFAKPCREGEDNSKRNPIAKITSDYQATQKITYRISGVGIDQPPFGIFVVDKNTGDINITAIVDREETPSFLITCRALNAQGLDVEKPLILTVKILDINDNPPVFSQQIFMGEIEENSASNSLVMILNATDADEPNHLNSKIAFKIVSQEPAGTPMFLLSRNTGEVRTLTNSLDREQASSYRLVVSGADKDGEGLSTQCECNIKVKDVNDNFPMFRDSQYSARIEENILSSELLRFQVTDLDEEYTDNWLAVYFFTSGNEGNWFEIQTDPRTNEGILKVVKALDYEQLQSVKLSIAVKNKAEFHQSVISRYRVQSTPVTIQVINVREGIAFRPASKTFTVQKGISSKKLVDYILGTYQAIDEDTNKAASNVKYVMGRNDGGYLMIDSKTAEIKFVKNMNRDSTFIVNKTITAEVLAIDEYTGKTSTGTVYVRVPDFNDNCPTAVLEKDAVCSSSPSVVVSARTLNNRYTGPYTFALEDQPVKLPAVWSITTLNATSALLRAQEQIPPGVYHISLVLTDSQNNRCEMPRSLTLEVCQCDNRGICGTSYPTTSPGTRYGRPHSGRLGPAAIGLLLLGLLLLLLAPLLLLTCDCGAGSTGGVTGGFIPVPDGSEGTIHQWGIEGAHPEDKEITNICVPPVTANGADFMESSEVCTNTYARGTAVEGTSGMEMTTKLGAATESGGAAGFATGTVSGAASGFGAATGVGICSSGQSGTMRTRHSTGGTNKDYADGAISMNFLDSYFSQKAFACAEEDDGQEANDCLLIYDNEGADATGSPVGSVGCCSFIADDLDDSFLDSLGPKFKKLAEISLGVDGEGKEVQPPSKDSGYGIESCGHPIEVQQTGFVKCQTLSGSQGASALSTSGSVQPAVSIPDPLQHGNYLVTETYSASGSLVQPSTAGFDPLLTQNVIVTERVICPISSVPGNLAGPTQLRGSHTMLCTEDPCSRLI
PKD1 inh: inhibitors of human PKD1 kinase. Q15139. inhibition, % (no concentration beside the values). AID 797. PKD1 kinase fluorescence polarization assay. 200,000 compounds, 0.056% hits
VLA-4 mod pick: confirmation of allosteric modulators of human VLA-4 integrin; shares compounds with VLA-4 inh; U937 cells, HUTS-21 LIBS mAb binding, flow cytometry; LDV ligand present at threefold Kd; inhibition, % at 6.7 µM; 1,300 compounds, 2% hits; AID 2813; in the data active means inhibition above about 40%;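 further: 0% = ligand without compound and 100% = no ligand background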
The depositor's hits bear a star. Only some compounds are listed: those with a hit (about 1.8% of all), similar ones and a draw of the others. Unless noted, no stated cut-off is given here; in the data, active means inhibition above about 50%; inactive means the rest.

Screening O=C(CCc1ccc(S(=O)(=O)N2CCOCC2)cc1)Nc1ccccc1F returned VLA-4 inh 56.2*, LANA-H2B inh 2.1, GRK2 inh 2.0, HDAC3 inhib -0.8, DSG3 Ab inh 97.3 and VLA-4 mod pick 2.0.
Screening CCC(CC)NC(=O)Nc1cccc(C)c1C returned VLA-4 inh 44.9, LANA-H2B inh 3.9, GRK2 inh 8.0, HDAC3 inhib 0.0, DSG3 Ab inh 104.8, PKD1 inh 9.4 and VLA-4 mod pick 7.8.
`COc1ccc2[nH]c3c(Cl)ncnc3c2c1` gave VLA-4 inh 48.0, LANA-H2B inh -6.0, GRK2 inh 1.0, HDAC3 inhib -1.5, DSG3 Ab inh 100.0, PKD1 inh 0.5 and VLA-4 mod pick -6.1.
For COc1c2ccoc2cc2oc(C)cc(=O)c12 the results were VLA-4 inh -9.1, LANA-H2B inh 11.4, GRK2 inh 0.0, HDAC3 inhib 3.1 and DSG3 Ab inh 100.1.
`CCCCC[C@@H]1C=C(C(=O)O)[C@H](c2ccc(Cl)cc2)N1S(=O)(=O)c1ccc(C)cc1` gave VLA-4 inh 16.5, GRK2 inh 1.0, DSG3 Ab inh 98.2 and VLA-4 mod pick 1.3.
For CCN(C[C@H]1N[C@@](Cc2ccccc2)(C(=O)OC)[C@H]2C(=O)N(Cc3ccccc3)C(=O)[C@@H]12)C(=O)C1CCCCC1 the results were VLA-4 inh 8.8, GRK2 inh 12.0, DSG3 Ab inh 99.3 and VLA-4 mod pick -4.2.
Cc1nc2ccccc2c(=O)n1/N=C/c1ccccc1 was read as VLA-4 inh 15.9, LANA-H2B inh -4.2, GRK2 inh 0.0, HDAC3 inhib 0.3, DSG3 Ab inh 96.4 and PKD1 inh -14.3.
Screening COc1ccc(-c2sc3ccc(OC)cc3c2-c2ccc(OCCN3CCOCC3)cc2)cc1 returned GRK2 inh 2.0, DSG3 Ab inh 100.8 and VLA-4 mod pick 0.7.
Screening COC(=O)C1=C(NC(=O)COc2ccc3ccccc3c2)CCS1 returned VLA-4 inh 41.5, LANA-H2B inh -1.9, GRK2 inh 0.0, HDAC3 inhib -10.2, DSG3 Ab inh 100.1, PKD1 inh 9.1 and VLA-4 mod pick -12.6.
For CC(C)CNC(=S)NNC(=O)c1ccco1 the results were VLA-4 inh 3.8, LANA-H2B inh 0.0, GRK2 inh 0.0, HDAC3 inhib -2.3, DSG3 Ab inh 96.7 and PKD1 inh 5.0.
COCC(=O)N1CCC(Oc2ccc(C(=O)N[C@H](C(=O)OC)C(C)C)cc2)CC1 was read as VLA-4 inh 12.0, LANA-H2B inh -3.8, GRK2 inh 3.0, HDAC3 inhib -0.4 and DSG3 Ab inh 99.6.
For CCC(CC)NC(=O)CSc1ccc(S(=O)(=O)N2CCOCC2)cn1 the results were VLA-4 inh 11.0, LANA-H2B inh 9.7, GRK2 inh 0.0, HDAC3 inhib -2.5 and DSG3 Ab inh 87.3.
`CC(=O)Nc1ccc2c(c1)OCCO2` gave VLA-4 inh 31.8, LANA-H2B inh 3.6, GRK2 inh 2.0, HDAC3 inhib -1.3, DSG3 Ab inh 95.1 and PKD1 inh -9.2.
Cc1ccc(-n2c(C)cc(-c3csc(N)n3)c2C)cc1 was read as VLA-4 inh -42.1, LANA-H2B inh -4.4, GRK2 inh 2.0, HDAC3 inhib -9.4, DSG3 Ab inh 100.9 and PKD1 inh -7.2.
`Cc1ccc(C(=O)C(OC(=O)c2cnccn2)c2ccccc2)cc1` (stereo unspecified) gave VLA-4 inh 47.6, LANA-H2B inh 3.4, GRK2 inh 1.0, HDAC3 inhib 1.0, DSG3 Ab inh 93.9, PKD1 inh 5.5 and VLA-4 mod pick -9.3.
CCOC(=O)CSc1ccc2nnc(-c3cccs3)n2n1 was read as VLA-4 inh 51.0*, LANA-H2B inh 3.0, GRK2 inh 1.0, HDAC3 inhib -4.1, DSG3 Ab inh 104.4, PKD1 inh 4.4 and VLA-4 mod pick 15.7.
`Clc1ccc(OCCN2CCCCC2)cc1Cl` gave VLA-4 inh -2.5, LANA-H2B inh 2.1, GRK2 inh 0.0, HDAC3 inhib 2.7, DSG3 Ab inh 101.2 and PKD1 inh 16.6.
`O=C(Nc1ccccc1F)c1cc(S(=O)(=O)N2CCOCC2)ccc1N1CCOCC1` gave DSG3 Ab inh 112.8 and VLA-4 mod pick -2.1.
For COc1cc(OC)c(-c2oc3ccccc3c(=O)c2O)c(OC)c1 the results were DSG3 Ab inh 91.1.
Screening COc1ccc(S(=O)(=O)N2CCN(Cc3cccc(Cl)c3)CC2)cc1 returned VLA-4 inh 16.7, LANA-H2B inh 4.4, GRK2 inh 1.0, HDAC3 inhib 5.1, DSG3 Ab inh 121.3 and PKD1 inh 1.8.
Cc1ccc(SC2=C(C(=O)O)CCCC2)cc1 was read as VLA-4 inh 10.5, LANA-H2B inh -2.2, GRK2 inh 0.0, HDAC3 inhib -6.7 and DSG3 Ab inh 104.0.
CC(C)n1nnnc1SCC(=O)N1CCN(Cc2ccc3c(c2)OCCO3)CC1 was read as VLA-4 inh 4.3, LANA-H2B inh -4.9, GRK2 inh 0.0, HDAC3 inhib -0.8 and DSG3 Ab inh 100.9.
`COc1ccc(S(=O)(=O)N2CCCC(C(=O)NCc3cccnc3)C2)cc1OC` (stereo unspecified) gave VLA-4 inh 50.5*, LANA-H2B inh 5.4, GRK2 inh 4.0, DSG3 Ab inh 109.0 and VLA-4 mod pick 2.0.
CCCCn1c(C(C)O)nc2ccccc21 (stereo unspecified) was read as VLA-4 inh 1.2, LANA-H2B inh 8.3, GRK2 inh 0.0, HDAC3 inhib -0.2, DSG3 Ab inh 97.2 and PKD1 inh 7.8.
For COc1cc(CCCN2C(=O)C(=O)NC[C@@H]2CCCCN)cc(OC)c1OC the results were VLA-4 inh 3.0, LANA-H2B inh -0.4, GRK2 inh 2.0, HDAC3 inhib -4.8, DSG3 Ab inh 96.8 and VLA-4 mod pick 15.7.
Screening O=C(CCC(=O)N1CCN(S(=O)(=O)c2ccccc2)CC1)c1ccc(Br)cc1 returned VLA-4 inh -22.4, LANA-H2B inh -0.2, GRK2 inh 0.0, HDAC3 inhib -7.1 and DSG3 Ab inh 94.8.
Screening COC(=O)[C@]1(Cc2ccccc2)N[C@H](CN(C)C(C)=O)[C@@H]2C(=O)N(Cc3ccccc3)C(=O)[C@@H]21 returned VLA-4 inh 38.9, GRK2 inh 3.0, DSG3 Ab inh 101.5 and VLA-4 mod pick 2.7.
COCCn1c(-c2ccco2)nc2nc3ccccc3nc21 was read as VLA-4 inh 92.3*, LANA-H2B inh 2.4, GRK2 inh 1.0, HDAC3 inhib -41.7, DSG3 Ab inh 98.5, PKD1 inh -1.4 and VLA-4 mod pick -3.0.
CC(C)(C)c1ccc(C(=O)NCc2nnc(SCC(=O)NCC3CCCO3)o2)cc1 (stereo unspecified) was read as VLA-4 inh 26.4, LANA-H2B inh -1.6, GRK2 inh 1.0 and HDAC3 inhib -5.3.
